# Results reported in PubChem BioAssay (NCATS).
# Inconclusive results are not listed. A number with no mark means an inactive call. Calls come from the whole dose curve; as a rule, active = well fitted cell-killing curve with a large enough effect; inconclusive = small, poorly fitted or top-dose-only effect, or effect the other way; inactive = flat fitted curve, though single readings scatter.
# Assay: MultiTox-Fluor Cytotoxicity Assay - LYMP1-002 - Live Cells (AID 955)
# Conditions: LYMP1-002 lymphoblastoid live-cell protease fluorescence viability; series mostly up to 46.1 µM; viability change, negative = cytotoxic: at the top concentration
# Text: NIH Chemical Genomics Center [NCGC]
# NIH Molecular Libraries Screening Centers Network [MLSCN]
# National Institutes of Environmental Health Sciences [NIEHS]
# National Toxicology Program [NTP]
# We have developed a 1536-well cell-based assay for quantitative high throughput screening (qHTS) against a number of cell lines to determine in vitro cytotoxicity of small molecules. This particular assay uses a human lymphoblastoid cell line (LYMP1-002) purchased from Coriell Institute.
# NCGC Assay Protocol Summary:
# The MultiTox-Fluor Cytotoxicity Assay (Promega) is a homogeneous method to simultaneously measure the relative number of live and dead cells in culture by detecting changes in cell membrane integrity. There are two fluorogenic peptide substrates in the assay reagent. Viable cells are determined when the cell-permeant substrate (GF-AFC) enters the cell and is cleaved by protease from live cells resulting in liberated fluorophore. This live-cell protease activity restricted to viable cells is proportional to cell number. The dead cells are determined by using fluorogenic cell-impermeant peptide substrate (bis-AAF-R110) which cleaved by dead cell proteases leaking from damaged cell membrane.
# Using the MultiTox-Fluor Cytotoxicity Assay, the relative number of live cells was measured in the lymphoblastoid cell line with complete culture medium following compound treatment for 16 hours. The assay was performed in opaque black Kalypsys 1536-well plates. In the screen, tetraoctylammonium bromide was used as positive control. Library compounds were measured for their ability to cause acute toxicity in the cell line, as reflected by a decrease in live cell protease activity, in a concentration-dependent manner. […] AC50 values were determined from concentration-response data modeled with the standard Hill equation.
# qHTS protocol for MultiTox-Fluor Cytotoxicity assay
# [Step] [Parameter] [Value] [Description]
# 1. Reagent; 5 uL; 2500 lymphoblastoid cells/well
# 2. Time; 5 hr; 37 C incubation
# 4. Controls; 23 nL; Tetraoctylammonium bromide 6.4pM to 92 uM
# 5. Time; 16 hr; 37 C incubation
# 6. Reagent; 5 uL; MuliTox-Fluor Assay reagent
# 7. Time; 60 min; Room Temperature
# 8. Detection; live-cell fluorescence (Ex/Em=405/510); EnVision plate reader
# Keywords: cell viability, cytotoxicity, lymphoblastoid cell line, fluorescence, NTPHTS, NTPHTS_NCGC, NIEHS, EPA, DSSTox, MLSMR, MLSCN, NIH Roadmap, qHTS, NCGC
# % is set by controls: 0 for no effect and ±100 for the full control effect.
row,SMILES,"viability change, negative = cytotoxic [%]"
1,O=[N+]([O-])c1cccc(O)c1,1.94
2,Clc1ccc(C(c2ccccc2Cl)C(Cl)(Cl)Cl)cc1 (stereo not given),4.96
3,CCOS(C)(=O)=O,3.32
4,Cc1ccc([N+](=O)[O-])cc1,7.04
5,Cc1cnc[nH]1,-11.6
6,OC[P+](CO)(CO)CO,0.308
7,c1ccoc1,0.528
8,Cc1ccc(N)c(C)c1,7.3
9,CCCCOC(=O)c1ccccc1N,6.15
10,O=[N+]([O-])c1ccccc1-c1ccccc1,-1.1
11,CC(C)CON=O,3.25
12,CNC(=O)O/N=C/C(C)(C)S(C)=O (stereo not given),-3.05
13,CCCCC(CC)COC(=O)c1ccc(C(=O)OCC(CC)CCCC)c(C(=O)OCC(CC)CCCC)c1 (stereo not given),-0.481
14,Cc1cc(N=Nc2ccccc2C)ccc1N,-2.46
15,BrC(Br)Br,5.85
16,Cc1cccc(C)c1N,9.14
17,O=NN1CCCCC1,-4.8
18,CC1CC(=O)O1 (stereo not given),-1.78
19,CCOP(=S)(OCC)SCCSCC,9.46
20,CCCN(CCC)c1c([N+](=O)[O-])cc(C(F)(F)F)cc1[N+](=O)[O-],13

row,SMILES,"viability change, negative = cytotoxic [%]"
1,CCC#N,-11.2
2,CCOC(=O)C1OC1(C)c1ccccc1 (stereo not given),4.82
3,CC(=O)CCC(C)=O,-13.3
4,COC(=O)Nc1cccc(OC(=O)Nc2cccc(C)c2)c1,-11.3
5,C=CCCC#N,-5.66
6,Cc1ccc(N)cc1C,4.59
7,CCCCCCCCCCCCCl,2.3
8,N#C/C=C/C#N,-6.64
9,N#C/C(N)=C(/N)C#N,-0.537
10,CN(C)c1ccc(N=Nc2ccccc2)cc1,-14.1
11,CCCCCOC(=O)c1ccccc1C(=O)OCCCCC,13.9
12,CC(C)(Cl)Cl,2.14
13,Oc1cc(Cl)ccc1Cl,8.03
14,OCCOCCO,5.77
15,O=C(Cl)c1ccccc1F,-1.98
16,c1ccc(P(c2ccccc2)c2ccccc2)cc1,9.38
17,ClCCBr,15.5
18,CCOP(=S)(OCC)Oc1nc(Cl)c(Cl)cc1Cl,7.42
19,CC(C#N)CCC#N (stereo not given),-8.9
20,CC(C)[C@]12CC(=O)[C@H](C)[C@H]1C2,6.85
